Screening data: PubChem, National Center for Advancing Translational Sciences (NCATS)
The full list was thinned out, with hits kept by preference.
TDP-43 tox inh: inhibitors of TDP-43 toxicity in yeast; AID 1347073; actives 0.45% (n = 45,000); Potency, µM (doses to about 46.1 µM), actives largely listed as activators; yeast TDP-43 toxicity rescue, BacTiter-Glo growth, 24 h; active means well fitted activation curve with a large enough effect; further: nearly all actives have a fitted effect of over 55% in size
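TDP-43-expressing yeast, pregrown in raffinose, seeded at OD600 0.02 in galactose medium with compound for 24 hr at 30 deg C. Growth read by BacTiter-Glo luminescence, so rescue of toxicity appears as activation.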
Hits are given with their value; 0 = inactive.

SMILES	TDP-43 tox inh
O=C(COC(=O)c1c(Cl)ccc(Cl)c1Cl)NCC1CCCO1 (configuration not stated)	14µM
O=C1CC(N2CCSCC2)C(=O)N1c1ccccc1 (configuration not stated)	0
O=C(COC(=O)c1ccc([N+](=O)[O-])o1)NC1CCS(=O)(=O)C1 (configuration not stated)	0
O=C(COC(=O)CCC(=O)c1ccc(Cl)cc1)NCc1ccc(F)cc1	0
CC(C)CN(C(=O)CN(C)CC(=O)Nc1ccc(Cl)c(C(F)(F)F)c1)c1c(N)n(CC(C)C)c(=O)[nH]c1=O	0
CC(=O)N1CCN(c2ccc(NC(=O)c3cccc(Cl)c3)cc2)CC1	0
O=C(CNc1cccc([N+](=O)[O-])c1)N1CCN(S(=O)(=O)c2ccc(Cl)cc2)CC1	0
Cc1occc1C(=O)N/N=C/C(Br)=C\c1ccccc1	0
Cc1cccc(Nc2c3c(nc4nncn24)CCC3)c1	0
COc1ccc2nc(N3CCCCC3)c(/C=C3\SC(=S)NC3=O)cc2c1	0
COc1ccccc1NC(=O)c1ncn(-c2ccccc2)n1	0
CCc1nc2ccc(C(=O)NCCCN(C)C)cn2c1N(C)CCCc1ccccc1	0
OC[C@H]1O[C@H](c2nc(-c3nc(-c4cccc(-n5cccc5)c4)no3)cs2)C[C@@H]1O	0
Cc1ccc(CNC(=O)c2sc3nc[nH]c(=O)c3c2C)cc1	0
Cc1ccc(NC(=O)c2ccc(Cl)cc2Cl)c(C(=O)c2ccccc2)c1	0
COc1cccc(CC(=O)N2CCN(c3ccccc3[N+](=O)[O-])CC2)c1	0
COc1ccc(C(=O)N2c3ccccc3C(C)(c3ccc(Cl)cc3)CC2(C)C)cc1 (configuration not stated)	0
CC1CN(S(=O)(=O)c2ccc(C(=O)N(C)C3CCCCC3)cc2)CC(C)O1 (configuration not stated)	0
COc1ccc(-c2csc(NC(=S)NC(=O)c3cccs3)n2)cc1OC	0
O=C(Nc1ccc(Br)cn1)c1cccc(-c2cc3ccccc3oc2=O)c1	0
COc1ccc(Cl)cc1S(=O)(=O)N1CCCC(C(=O)N2CCOCC2)C1 (configuration not stated)	0
O=C1CC(N2CCN(c3cccc(C(F)(F)F)c3)CC2)C(=O)N1c1ccccc1F (configuration not stated)	16µM
Cc1nc(NC(=O)c2ccco2)sc1C(=O)O	0
CC1=C(C(=O)NC(C)CCc2ccccc2)C2(CCC(C)CC2)OC1=O (configuration not stated)	0
O=C(Nc1ccccc1C(=O)NCCc1ccccc1)c1cnccn1	0
SMILES	TDP-43 tox inh
CCOC(=O)c1cccc(NC(=O)C2=C(C)C(=O)OC23CCCCC3)c1	0
Cc1cc(C(=O)OCC(=O)Nc2ccccc2Br)c(C)o1	0
CC(C)CNC(=O)c1ccccc1NC(=O)c1ccccc1N(C)S(=O)(=O)c1ccccc1	0
COc1ccc(NC(=O)c2cccc3c(-c4cccnc4)coc23)cc1	10µM
COc1cc2c(cc1OC)CN(C(=O)Nc1ccccc1Cl)CC2	12.6µM
CCOc1ccc(NC(=O)Cn2c(=O)n(CC(=O)NCCc3ccccc3)c(=O)c3sccc32)cc1	0
CCc1nc2ccc(C(=O)NCc3cccs3)cn2c1N(CCC(C)C)CCN(C)C	0
O=C(CC12CC3CC(CC(C3)C1)C2)NCC(c1ccc(F)cc1)N1CCOCC1 (configuration not stated)	0
Cn1nc(C(C)(C)C)cc1C(=O)N1CCCCC1c1cc(C(=O)NCc2cccnc2)no1 (configuration not stated)	0
O=C(Nc1cccc(Cl)c1)c1ccc2c(c1)OCCO2	0
CN(Cc1ccccc1)c1ccc(C(=O)O)cc1[N+](=O)[O-]	15.8µM
O=C(Nc1ccccc1C(=O)N/N=C/c1ccccc1)c1ccco1	0
CN(CC1COc2ccccc2O1)C(=S)Nc1ccccc1F (configuration not stated)	11µM
CC1(C(=O)NS(=O)(=O)c2cccs2)CCN1C(=O)c1ccco1 (configuration not stated)	0
O=C(Nc1ccccc1N1CCOCC1)c1ccc([N+](=O)[O-])s1	0
CC(C)Nc1nc(Nc2ccc(C(N)=O)cc2)c2sccc2n1	0
CC(C)Cc1csc(NC(=O)c2ccc(F)cc2)c1C(=O)O	0
Cc1ccccc1C(=O)Nc1sc2c(c1C(=O)NCc1ccco1)CCC(C(C)(C)C)C2 (configuration not stated)	0
CC(=O)c1c(C)[nH]c(C(=O)CSc2nnc(-c3ccco3)o2)c1C	0
COc1cccc(N2CCN(C(=O)Nc3ccccc3Cl)CC2)c1	0
O=C(NCc1ccc(F)cc1)C(c1ccco1)N(C(=O)c1csnn1)C1CC1 (configuration not stated)	0
Cc1cc(C)c2oc(-c3ccc(NC(=O)COc4ccccc4C)cc3)nc2c1	0
CC(O)(c1cccc(F)c1)c1nc(-c2cccc(F)c2)cs1 (configuration not stated)	0
COc1ccc2nc(NC(=O)Nc3ccccc3OC)sc2c1	0
CCC(C)C(=O)Nc1nc2ccc(OC)cc2s1 (configuration not stated)	11.2µM
SMILES	TDP-43 tox inh
COc1ccc(-c2csc(C(C)(O)c3cccc(F)c3)n2)cc1 (configuration not stated)	14.1µM
O=C(C1CCCN(S(=O)(=O)c2ccc(Cl)cc2)C1)N1CCCC1 (configuration not stated)	0
NC(=S)N/N=C\c1c(OCc2ccccc2Cl)ccc2ccccc12	0
COc1cccc(-c2cnc(C(O)c3cc(C)cc(C)c3)[nH]2)c1 (configuration not stated)	0
N#Cc1ccc(OCC(O)CN2CCN(c3ncc(C(F)(F)F)cc3Cl)CC2)cc1 (configuration not stated)	0
CCc1ccc(CN2CCC(n3nccc3NC(=O)C3CCCC3)CC2)cc1	0
COc1cccc(C(O)c2nc(-c3ccccc3C)cs2)c1 (configuration not stated)	11.2µM
CCCN(CC1CC1)C(=S)Nc1ccccc1F	0
Cc1ccc(C)c(C(O)c2ncc(-c3ccccc3)[nH]2)c1 (configuration not stated)	0
O=C(NNC(=S)NC(=O)c1ccc(F)cc1)c1cccnc1	0
COc1ccc(CC(=O)Nc2nc(-c3ccc(OC)c(OC)c3)cs2)cc1OC	0
CCC(=O)N1CCCC(C)(C(=O)NS(=O)(=O)c2cccs2)C1 (configuration not stated)	0
COc1cccc(NC(=O)COC(=O)CCSc2ccccc2)c1	0
Cc1ccc(-c2c(CN3CCN(c4cc(C)ccc4C)CC3)csc2C)cc1	0
Cc1csc(NC(=S)NC(=O)c2ccccc2)n1	0
COc1ccc(N2CC(NC(=O)COc3ccc(F)cc3)CC2=O)cc1OC (configuration not stated)	0
CC(C)CNC(=O)COc1ccccc1[N+](=O)[O-]	0
CC(C)(C)c1ccc(OCC(=O)NNC(=S)NC(=O)c2ccccc2[N+](=O)[O-])c(Br)c1	11.2µM
COC(=O)N/N=C/c1ccccc1OCCOc1ccc(OC)cc1	0
O=S(=O)(c1ccccc1C(F)(F)F)N1CCN(c2ncnc3sccc23)CC1	11.2µM
CC(=O)c1c(C)[nH]c(C(=O)Nc2nc(-c3ccccc3)c(C)s2)c1C	0
Cc1cc(NC(=O)c2ccc(COc3ccccc3Cl)o2)no1	0
CCOc1ccc(NC(=O)C2=C(C)C(=O)OC23CCC(C)CC3)cc1 (configuration not stated)	13µM
O=S(=O)(c1cc(C(F)(F)F)ccc1Cl)N1CCN(c2ncnc3ccccc23)CC1	0
CCOC(=O)COc1ccccc1/C=N/O	0
Brc1ccc(CSc2nnc(-c3cccnc3)o2)cc1	12.6µM
